# Source: PubChem BioAssay
# RGS7-Gao reg = regulators of human RGS7-Galphao interaction; P09471; Multiplexed bead flow cytometry, RGS7-Galphao binding; actives lie on both sides; binding response (% of control), % at 10 µM; 0.35% of 220,000 active; AID 1439; in the data active = binding response below about 49% or above about 150%; inconclusive = no clear call, values can overlap the other calls; inactive = in between;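 also: fluorescent Galphao held in activated GDP-AlF4 state binding bead-coupled RGS7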
# GSH fluor = GSH bead compound fluorescence profile; GSH beads flow cytometry, compound fluorescence 488/530 nm; hits give high values; fluorescence (KMESF) at 10 µM; 0.25% of 190,000 active; AID 1776; in the data active = fluorescence above about 89;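 also: glutathione beads carrying GST-tagged Bcl family fusion proteins plus one bare bead set; values are compound well signal with DMSO vehicle wells as background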
# RGS8-Gao reg = modulates binding of RGS8 to human Galphao. response (percent of control binding), % at 10 µM. AID 1423. 0.34% of 220,000 active. multiplexed bead flow cytometry; actives lie on both sides; in the data active = response below about 60% or above about 140%; inactive = in between;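 also: Galphao activated as the GDP aluminium fluoride complex binding bead-coupled RGS8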
# RGS16-Gao = RGS16-Galphao interaction regulator (human); O15492+P09471; bead-based flow cytometry RGS16-Galphao binding, fluorescence; actives lie on both sides; binding response (% of control), % at 10 µM; 0.38% of 220,000 active; AID 1441; call rule not given here;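 also: Galphao activated by GDP with aluminum fluoride before binding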
# Target sequence (O15492 whole entry, looked up): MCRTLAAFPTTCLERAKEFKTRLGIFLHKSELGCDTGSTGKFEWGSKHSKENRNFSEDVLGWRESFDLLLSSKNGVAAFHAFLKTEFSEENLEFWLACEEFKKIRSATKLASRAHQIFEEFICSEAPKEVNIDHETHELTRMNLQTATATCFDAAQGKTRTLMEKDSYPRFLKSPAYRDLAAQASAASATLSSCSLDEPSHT
# Target sequence (P09471 whole entry, looked up): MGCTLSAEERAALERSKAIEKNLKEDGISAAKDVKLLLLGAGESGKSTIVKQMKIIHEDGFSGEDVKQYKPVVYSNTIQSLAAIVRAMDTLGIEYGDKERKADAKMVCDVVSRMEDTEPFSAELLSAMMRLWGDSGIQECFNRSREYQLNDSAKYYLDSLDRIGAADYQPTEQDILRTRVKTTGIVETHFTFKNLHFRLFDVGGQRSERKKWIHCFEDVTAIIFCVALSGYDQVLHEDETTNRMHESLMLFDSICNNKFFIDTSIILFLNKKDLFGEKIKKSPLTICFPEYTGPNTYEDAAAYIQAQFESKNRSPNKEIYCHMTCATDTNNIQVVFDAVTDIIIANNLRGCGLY
# Avidin bead fluor = avidin bead compound fluorescence profile. Avidin beads, compound fluorescence 488/530 nm, flow cytometry; hits give high values. fluorescence (KMESF) at 10 µM. 0.38% of 220,000 active; in the data active = fluorescence above about 47
# RGS4-Gao reg = human RGS4-Galphao interaction regulation; P09471; Multiplexed bead flow cytometry, RGS4-Galphao binding; actives lie on both sides; binding response (% of control), % at 10 µM; 0.33% of 220,000 active; in the data active = binding response below about 49% or above about 150%; inactive = in between;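 also: fluorescent Galphao activated with aluminum fluoride binding bead-coupled RGS4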
# * marks the source's active call; other numbers are inactive results; ? = inconclusive; . = not tested or not shown; [ ] = another dose, or the depositor's remark. Hits are enriched below; roughly 1.2% of the tested compounds scored in any of these assays.
SMILES,RGS7-Gao reg,GSH fluor,RGS8-Gao reg,RGS16-Gao,Avidin bead fluor,RGS4-Gao reg
O=c1[nH]c2cc3c(cc2cc1CN(Cc1ccco1)C(=S)NCCCN1CCOCC1)OCCO3,100,9,110,143,5,102
CCN(c1ccccc1)S(=O)(=O)c1ccc(OC)c(NC(=O)Cn2cnc3c2c(=O)n(C)c(=O)n3C)c1,98,15,100,96,8,99
CN(CCOc1ccccc1)S(=O)(=O)c1ccc2oc3ccccc3c2c1,118,29,100,100,60*,108
CN(Cc1ccccc1)S(=O)(=O)c1ccc(NS(=O)(=O)Cc2ccccc2)cc1,107,11,101,104,50*,100
COCCCn1c(SCC(=O)NCc2ccccc2)nc2ccccc2c1=O,108,14,105,112,6,106
Cc1cc(NC(=O)CSc2nc3c(c(=O)n2-c2ccc(Br)cc2)SCC3)no1,92,16,82,36,5,86
COc1ccc(NC(=O)COC(=O)[C@@H](NC(=O)c2c(F)cccc2F)C(C)C)cc1,164*[activator],13,142*[activator],142,12,150*[activator]
C=C(C)c1cccc(C(C)(C)NC(=O)NCCCN2CCCC2=O)c1,110,22,104,109,16,106
Cc1ccc(C)n1-n1c(C)nc2scc(-c3ccccc3)c2c1=O,139,17,100,106,86*,109
Nc1c(C(=O)C2CC2)sc2nc(-c3ccccc3)cc(C(F)(F)F)c12,92,126*,95,89,5,90
CCOC(=O)/C=C(\C)Nc1cc(C)nn1-c1ccccc1,11*,22,8.3*,-13,0,23*
O=C(c1cc([N+](=O)[O-])ccc1Cl)N1c2ccccc2Sc2ccccc21,102,13,90,68,6,100
CCCCN1C(=O)N(C)C2C1N(C)C(=O)N2CCCC (stereo unspecified),103,130*,106,124,5,105
COc1ccc(C(CCNCc2ccc(N(C)C)cc2)C(C)C)cc1 (stereo unspecified),?,.,108,109,4,106
CCOC(=O)C1CCCN(C(=O)c2ccccc2SCCOC)C1 (stereo unspecified),145,30,100,105,102*,111
O=C(Nc1ccccc1N(C(=O)c1ccco1)S(=O)(=O)c1cccs1)c1ccco1,99,275*,101,102,6,99
O=C(CSc1nnc(-c2ccco2)o1)NC(=O)C1COc2ccccc2O1 (stereo unspecified),77,245*,71,6,3,70
O=C(NCc1ccco1)C1CC2CCC1C2 (stereo unspecified),135,246*,134,173,9,116
CCOCC(=O)Nc1cccc(C(=O)OCC)c1,96,35,104,108,11,99
Cc1cc(C(=O)OCC(=O)NCc2cccs2)c2ccccc2n1,95,14,95,94,13,93
CC1Oc2ccccc2N(CC(=O)NCc2ccccc2)C1=O (stereo unspecified),104,24,103,104,11,100
Cn1cnnc1SCC(=O)NNC(=O)c1ccc(Cl)cc1,110,17,108,119,4,108
NS(=O)(=O)c1ccc(CCNC(=O)c2cncc(Br)c2)cc1,110,21,98,95,50*,99
O=C1Nc2ncccc2OC1CCCl (stereo unspecified),100,258*,96,99,8,98
Cc1ccc2cc(CCNS(=O)(=O)c3ccc(F)cc3)c(=O)[nH]c2c1,95,23,98,99,7,96
SMILES,RGS7-Gao reg,GSH fluor,RGS8-Gao reg,RGS16-Gao,Avidin bead fluor,RGS4-Gao reg
Cn1c(=O)c2c(nc(SCCN3CCOCC3)n2Cc2ccccc2Cl)n(C)c1=O,103,16,101,103,26,101
Cc1cc2cc(C)c3nnc(SCC(=O)N4CCc5ccccc54)n3c2cc1C,14*,23,12*,1.3*,-2,22*
CCN(CC)S(=O)(=O)c1ccc(N2CCOCC2)c(NC(=O)Cc2cccc3ccccc23)c1,102,4,102,113,11,100
CN(C)CCNC(=S)Nc1cccc(Cl)c1,14*,19,12*,0.9*,-2,22*
CCOc1ccccc1N1C(=O)CC(Nc2ccc(N3CCOCC3)cc2)C1=O (stereo unspecified),79,245*,79,-173,1,64
CC(C)CCNC1=NCCCCC1,104,12,100,101,11,104
Cc1cccc(OCCC(=O)OCC(=O)N2CCc3ccccc32)c1,116,21,103,106,54*,104
CCCSC1=N/C(=C\c2ccc3c(c2)OCO3)C(=O)S1,110,52,103,104,60*,101
CCCOC(=O)c1ccc(NC(=O)C2C3C=CC(O3)C2C(=O)O)cc1 (stereo unspecified),110,244*,119,179,4,116
CN(C(=O)c1cc2nc(-c3ccco3)cc(C(F)(F)F)n2n1)C1CCCCC1,35*,31,47*,35,5,39*
CCCN(CCC)C1CC(=O)N(Cc2ccccc2)C1=O (stereo unspecified),113,19,103,104,58*,103
CCOC(=O)c1[nH]c(C)c(C(=O)Nc2ccc(F)cc2)c1C,96,25,101,105,7,98
CC(C)(C)c1cc(C(=O)Nc2ccccc2)ccn1,95,103*,98,93,4,88
CCN(CC)S(=O)(=O)c1cc(NC(=O)COC(=O)c2sc3ccccc3c2Cl)ccc1C,101,3,103,108,13,102
COc1ccccc1NC(=O)CSc1nc2n[nH]c(C)c2c(=N)n1-c1ccccc1Cl,91,12,93,78,4,94
Cc1ccc(N2C(=O)C3CCC(C)(C2=O)C3(C)C)cc1 (stereo unspecified),?,.,100,100,4,98
Cc1ccc(-n2c(C)c([N+](=O)[O-])c3ccc(O)c(CN(C)C)c32)cc1,105,12,103,105,8,104
Cc1ccc(-c2cc(C(F)(F)F)c(C#N)c(=O)[nH]2)cc1,100,12,104,104,5,101
CN1/C(=C\C=C2/C(=O)Oc3ccccc3C2=O)C(C)(C)c2ccccc21,142,68,103,133,90*,135
N/C(=N\OC(=O)c1ccc(Cl)cc1)c1ccc(Cl)cc1,103,77,103,105,8,103
CCCc1cc(C(=O)N2CCN(C(c3ccccc3)c3ccccc3)CC2)no1,97,18,102,101,7,99
